Common to all, as to set-up: scale not given: direction of the effect not stated beside the values
Test [1] deals with Protein translocase subunit SecA (Escherichia coli (strain K12)) (UniProt P10408). Put plainly: Assay to Identify E. coli SecA ATPase Inhibitors. The format is functional. To be noted: 30 µM.
Test [2] has as its target T1, Ubiquitin-activating enzyme e1, putative (Leishmania donovani (strain BPK282A1)) (UniProt E9BSI1).
T1 sequence (whole entry): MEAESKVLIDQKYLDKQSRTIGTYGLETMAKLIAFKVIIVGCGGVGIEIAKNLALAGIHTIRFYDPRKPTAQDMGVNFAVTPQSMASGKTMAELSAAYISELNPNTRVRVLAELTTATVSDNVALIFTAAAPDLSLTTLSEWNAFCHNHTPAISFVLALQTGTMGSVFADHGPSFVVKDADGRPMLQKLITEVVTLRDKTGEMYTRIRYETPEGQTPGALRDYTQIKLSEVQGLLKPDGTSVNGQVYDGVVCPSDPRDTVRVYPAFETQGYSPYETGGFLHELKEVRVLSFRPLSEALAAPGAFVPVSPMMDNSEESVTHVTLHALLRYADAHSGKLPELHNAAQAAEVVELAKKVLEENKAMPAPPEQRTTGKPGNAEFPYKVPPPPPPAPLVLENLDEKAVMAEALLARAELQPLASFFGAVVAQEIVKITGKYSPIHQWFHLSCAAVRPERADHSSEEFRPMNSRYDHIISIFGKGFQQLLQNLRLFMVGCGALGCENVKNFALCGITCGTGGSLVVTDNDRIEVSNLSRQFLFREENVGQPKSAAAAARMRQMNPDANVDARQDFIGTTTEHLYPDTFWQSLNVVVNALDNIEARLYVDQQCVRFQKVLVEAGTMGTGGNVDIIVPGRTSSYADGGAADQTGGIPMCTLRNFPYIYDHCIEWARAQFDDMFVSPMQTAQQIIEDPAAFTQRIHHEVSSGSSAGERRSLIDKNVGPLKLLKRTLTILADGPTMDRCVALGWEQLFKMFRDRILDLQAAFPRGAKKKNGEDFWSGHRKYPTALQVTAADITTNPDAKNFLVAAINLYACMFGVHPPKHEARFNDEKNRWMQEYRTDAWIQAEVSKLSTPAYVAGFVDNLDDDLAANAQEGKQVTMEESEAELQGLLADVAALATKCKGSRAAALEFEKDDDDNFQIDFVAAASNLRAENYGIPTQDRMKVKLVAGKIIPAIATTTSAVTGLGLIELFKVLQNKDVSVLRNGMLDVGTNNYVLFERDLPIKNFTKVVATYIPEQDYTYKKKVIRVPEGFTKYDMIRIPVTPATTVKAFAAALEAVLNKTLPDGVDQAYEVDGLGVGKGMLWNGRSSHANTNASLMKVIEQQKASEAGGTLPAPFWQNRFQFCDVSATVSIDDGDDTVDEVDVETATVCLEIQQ
Put plainly: Leishmania donovani Ubiquitin Activating Enzyme (LdE1). To be noted: 30 µM. The format is functional.

Test [3] has as its target AMP-activated protein kinase, AMPK (Homo sapiens) (UniProt P54646+O43741+P54619+Q9UGJ0+Q9Y478+Q13131+Q9UGI9). The test is described as follows: AMP-dependent Kinase enzyme assay. An in vitro enzyme assay that detects ADP turnover that is directly proportional to AMPK activity. This uses naive AMPK that is activated during the assay with MK-8722. Particulars: 30 µM. The format is functional.

The target of test [4] is Sialic acid-binding Ig-like lectin 9 (Homo sapiens) (UniProt Q9Y336). Put plainly: Hs-Siglec9 ALPHAscreen SOP 20170721. Particulars: 10 µM.
Chain of Sialic acid-binding Ig-like lectin 9 (Homo sapiens) (Q9Y336 whole entry): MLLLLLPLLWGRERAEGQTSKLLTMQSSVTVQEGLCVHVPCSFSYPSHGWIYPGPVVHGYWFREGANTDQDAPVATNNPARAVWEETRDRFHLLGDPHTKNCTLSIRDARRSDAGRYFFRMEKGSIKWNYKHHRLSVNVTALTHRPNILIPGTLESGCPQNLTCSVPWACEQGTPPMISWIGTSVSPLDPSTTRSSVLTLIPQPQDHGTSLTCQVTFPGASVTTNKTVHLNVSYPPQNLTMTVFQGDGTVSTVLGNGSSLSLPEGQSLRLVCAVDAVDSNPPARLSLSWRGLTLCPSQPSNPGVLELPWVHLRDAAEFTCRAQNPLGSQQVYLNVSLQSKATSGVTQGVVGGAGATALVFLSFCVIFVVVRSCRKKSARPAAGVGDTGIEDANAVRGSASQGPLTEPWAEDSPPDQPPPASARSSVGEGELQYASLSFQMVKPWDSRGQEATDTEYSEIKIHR
Test [5] relates to Trypanosoma cruzi. The test is described as follows: Trypanosoma cruzi phosphomannomutase and mannose-1-phosphate guanylyltransferase assay. The format is functional. Particulars: 10 µM.
Test [6] deals with T2, Arginase-2, mitochondrial (Homo sapiens) (UniProt P78540).
T2 sequence (whole entry): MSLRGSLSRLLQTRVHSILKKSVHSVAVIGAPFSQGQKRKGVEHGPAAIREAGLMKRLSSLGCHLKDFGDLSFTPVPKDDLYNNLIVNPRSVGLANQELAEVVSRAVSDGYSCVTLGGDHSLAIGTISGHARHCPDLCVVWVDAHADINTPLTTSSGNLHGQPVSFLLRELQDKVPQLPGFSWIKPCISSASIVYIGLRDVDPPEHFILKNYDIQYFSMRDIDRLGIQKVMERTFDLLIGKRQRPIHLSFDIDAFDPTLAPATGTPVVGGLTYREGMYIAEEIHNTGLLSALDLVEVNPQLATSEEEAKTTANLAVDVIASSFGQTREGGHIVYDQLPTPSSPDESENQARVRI
Put plainly: in vitro enzyme assay to detect the production of urea directly proportional to the activity of Arginase II. Further: in the data most compounds retested in dose-response had high values. The format is functional. Particulars: 33.3 µM.

Test [7] has as its target T3, Proteasome subunit beta (Trypanosoma cruzi) (UniProt O96673).
T3 sequence (whole entry): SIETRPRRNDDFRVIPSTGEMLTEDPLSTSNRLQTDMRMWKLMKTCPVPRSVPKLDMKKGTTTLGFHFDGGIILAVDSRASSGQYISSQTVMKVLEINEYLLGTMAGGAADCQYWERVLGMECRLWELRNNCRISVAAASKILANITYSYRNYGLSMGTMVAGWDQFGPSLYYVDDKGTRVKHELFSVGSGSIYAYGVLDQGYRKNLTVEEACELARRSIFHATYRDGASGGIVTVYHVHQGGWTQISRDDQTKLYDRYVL
Put plainly: Trypanosoma cruzi proteasome chymotrypsin-like activity (TcProtChymo) assay. Further: in the data most compounds retested in dose-response had high values. The format is functional. To be noted: 9.37 µM.

The species entered for test [8] is Homo sapiens. Put plainly: To identify inhibition of the IFN signalling (Jak-Stat) pathway via expression of an eGFP reporter gene under the control of an IFN-stimulated response element (ISRE) containing MxA promoter. The format is functional. Particulars: 30 µM. On the technique in general: A reporter such as luciferase makes a cellular process visible.
The target of test [9] is T4, Tyrosyl-tRNA synthetase, putative (Trypanosoma cruzi (strain CL Brener)) (UniProt Q4DSP6).
T4 sequence (whole entry): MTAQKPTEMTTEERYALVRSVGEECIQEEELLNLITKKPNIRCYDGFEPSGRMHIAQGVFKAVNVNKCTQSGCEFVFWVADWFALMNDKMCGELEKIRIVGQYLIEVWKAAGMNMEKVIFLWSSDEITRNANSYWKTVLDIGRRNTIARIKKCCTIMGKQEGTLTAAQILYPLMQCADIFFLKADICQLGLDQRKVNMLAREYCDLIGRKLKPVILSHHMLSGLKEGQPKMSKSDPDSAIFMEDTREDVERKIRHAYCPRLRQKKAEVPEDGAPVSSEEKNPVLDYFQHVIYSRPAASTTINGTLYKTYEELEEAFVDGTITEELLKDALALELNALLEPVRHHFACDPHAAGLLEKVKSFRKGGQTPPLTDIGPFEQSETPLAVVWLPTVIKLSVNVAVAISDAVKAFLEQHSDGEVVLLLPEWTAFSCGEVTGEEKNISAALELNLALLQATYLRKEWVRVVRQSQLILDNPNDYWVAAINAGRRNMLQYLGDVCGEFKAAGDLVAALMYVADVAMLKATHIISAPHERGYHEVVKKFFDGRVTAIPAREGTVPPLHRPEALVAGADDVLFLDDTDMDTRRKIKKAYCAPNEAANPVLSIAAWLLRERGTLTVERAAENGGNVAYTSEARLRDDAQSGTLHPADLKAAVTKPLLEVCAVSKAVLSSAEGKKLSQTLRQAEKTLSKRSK
The test is described as follows: Trypanosoma cruzi tyrosyl tRNA synthetase (TcYRS) _High Tyrosine SOP. Further: in the data most compounds retested in dose-response had high values. It is filed as functional. To be noted: 30 µM.

Test [10] concerns the target T4, Tyrosyl-tRNA synthetase, putative (Trypanosoma cruzi (strain CL Brener)). Put plainly: Trypanosoma cruzi tyrosyl tRNA synthetase (TcYRS) SOP. It is filed as functional. To be noted: 30 µM.
Test [11] deals with Chromo domain-containing protein 1 (Saccharomyces cerevisiae (strain ATCC 204508 / S288c) (Baker's yeast)) (UniProt P32657). The test is described as follows: ScCHD-1 Enzyme Inhibition Assay. Further: in the data most compounds retested in dose-response had high values. Particulars: 30 µM. It is filed as functional.
Chain of Chromo domain-containing protein 1 (Saccharomyces cerevisiae (strain ATCC 204508 / S288c) (Baker's yeast)) (P32657 whole entry, the tested form may be a part): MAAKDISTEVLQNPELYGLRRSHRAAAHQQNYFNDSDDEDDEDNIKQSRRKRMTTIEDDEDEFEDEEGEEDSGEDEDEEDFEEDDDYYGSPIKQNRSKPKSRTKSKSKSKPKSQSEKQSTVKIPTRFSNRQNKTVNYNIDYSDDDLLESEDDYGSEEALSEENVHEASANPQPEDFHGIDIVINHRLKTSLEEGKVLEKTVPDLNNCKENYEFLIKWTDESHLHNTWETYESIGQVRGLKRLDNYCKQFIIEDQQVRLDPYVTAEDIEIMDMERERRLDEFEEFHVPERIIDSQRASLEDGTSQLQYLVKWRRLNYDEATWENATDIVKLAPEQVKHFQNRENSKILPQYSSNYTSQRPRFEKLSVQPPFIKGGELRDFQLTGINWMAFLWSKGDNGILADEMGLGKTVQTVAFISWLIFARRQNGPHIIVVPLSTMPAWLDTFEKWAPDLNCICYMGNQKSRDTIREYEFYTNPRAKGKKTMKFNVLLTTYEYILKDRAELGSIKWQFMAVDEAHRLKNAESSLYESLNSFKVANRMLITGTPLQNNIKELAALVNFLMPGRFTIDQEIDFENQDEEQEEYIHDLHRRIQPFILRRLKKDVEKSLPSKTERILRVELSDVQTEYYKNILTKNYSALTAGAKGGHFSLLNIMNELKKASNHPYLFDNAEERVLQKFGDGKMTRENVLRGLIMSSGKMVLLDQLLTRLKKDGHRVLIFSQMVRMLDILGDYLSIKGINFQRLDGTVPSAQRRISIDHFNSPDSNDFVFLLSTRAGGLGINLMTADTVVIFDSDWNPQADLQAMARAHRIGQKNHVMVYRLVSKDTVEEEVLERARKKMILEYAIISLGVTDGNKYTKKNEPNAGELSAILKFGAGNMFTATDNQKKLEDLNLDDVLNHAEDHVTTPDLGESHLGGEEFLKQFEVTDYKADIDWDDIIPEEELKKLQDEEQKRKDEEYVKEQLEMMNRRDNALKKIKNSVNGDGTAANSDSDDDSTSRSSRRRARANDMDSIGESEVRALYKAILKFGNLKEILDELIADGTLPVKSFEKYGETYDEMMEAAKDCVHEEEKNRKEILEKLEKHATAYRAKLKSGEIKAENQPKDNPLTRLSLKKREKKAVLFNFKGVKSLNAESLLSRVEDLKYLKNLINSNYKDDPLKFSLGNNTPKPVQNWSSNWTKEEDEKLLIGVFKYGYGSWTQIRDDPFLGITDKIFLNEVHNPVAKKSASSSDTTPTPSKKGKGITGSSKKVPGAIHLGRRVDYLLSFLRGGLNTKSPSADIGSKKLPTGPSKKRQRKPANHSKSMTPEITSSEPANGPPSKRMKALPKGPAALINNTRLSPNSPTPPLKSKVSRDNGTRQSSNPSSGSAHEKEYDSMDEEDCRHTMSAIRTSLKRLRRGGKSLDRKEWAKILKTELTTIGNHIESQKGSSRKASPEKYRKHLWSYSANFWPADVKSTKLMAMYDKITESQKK

Structures are written as SMILES. For some of these results: Measured potencies and affinities stand elsewhere.

The source of these data is ChEMBL document CHEMBL3988442, “University of Dundee, Small-Polar-MMV Screening Library” (2021).

Chain of Protein translocase subunit SecA (Escherichia coli (strain K12)) (P10408 whole entry): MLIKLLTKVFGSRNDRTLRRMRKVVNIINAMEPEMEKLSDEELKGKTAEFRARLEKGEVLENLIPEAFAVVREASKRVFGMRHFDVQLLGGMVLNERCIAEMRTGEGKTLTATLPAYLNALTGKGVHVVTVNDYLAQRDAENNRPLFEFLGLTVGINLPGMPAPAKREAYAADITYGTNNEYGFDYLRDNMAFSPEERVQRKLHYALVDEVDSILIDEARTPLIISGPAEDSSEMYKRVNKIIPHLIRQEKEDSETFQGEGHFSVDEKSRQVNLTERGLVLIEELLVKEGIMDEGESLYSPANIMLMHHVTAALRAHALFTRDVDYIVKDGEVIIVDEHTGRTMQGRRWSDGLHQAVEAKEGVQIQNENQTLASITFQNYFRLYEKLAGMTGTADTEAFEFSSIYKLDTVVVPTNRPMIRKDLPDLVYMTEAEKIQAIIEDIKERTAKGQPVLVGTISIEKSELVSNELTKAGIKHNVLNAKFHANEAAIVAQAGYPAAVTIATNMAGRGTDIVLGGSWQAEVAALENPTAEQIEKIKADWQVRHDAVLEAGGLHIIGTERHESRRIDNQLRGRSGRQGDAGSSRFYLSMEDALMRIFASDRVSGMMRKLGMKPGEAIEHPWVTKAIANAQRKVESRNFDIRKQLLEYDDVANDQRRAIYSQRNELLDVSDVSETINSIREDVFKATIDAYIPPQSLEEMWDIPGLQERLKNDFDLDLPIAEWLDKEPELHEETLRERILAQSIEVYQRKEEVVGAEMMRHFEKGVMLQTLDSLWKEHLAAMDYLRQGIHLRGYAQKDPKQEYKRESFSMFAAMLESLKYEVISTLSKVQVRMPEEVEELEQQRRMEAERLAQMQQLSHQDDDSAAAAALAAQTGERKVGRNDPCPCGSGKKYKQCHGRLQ

As for `CCOc1ncccc1NC(=O)c1cc(C)c(C)s1`, the Percent Effect in test [1] was -7.94%; in test [2] it was 1.39%; in test [3], 3.33%; in test [4] it was -1.86%; in test [5], -2.82%; in [6], -2.21%. Also, the Percent Effect was 11.1% in [7]; 11.6% in test [8]; -3.16% in test [9]; 2.56% in [10]; -0.429% in test [11].

As for `Cn1ccc2ccnc(CC3CN(C(=O)C4CCC(F)(F)CC4)C3)c21`, the Percent Effect in test [1] was -2.7%; in [2] it was 6.76%; in [3], 5.92%; in [4], 5.61%; in [5] it was -0.395%; in [6] it was -0.696%. Also, the Percent Effect in test [7] is 9.05%; in test [8], 1.45%; in test [9] it was 6.45%; in test [10] it was 14.3%; in test [11] it was -12.4%.

On to `c1ccc(-n2ccnc2)c(CNCC2CNc3ccnn3C2)c1` (stereo unspecified), for which the Percent Effect in test [1] is -2.24%; in test [2], 18.2%; in test [3], -5.79%; in [4], 12.2%; in test [5], 7.68%; in [6], 1.07%. Moreover, the Percent Effect in test [7] was 2.53%; in test [8], 17.5%; in test [9] it was 5.83%; in test [10] it was 21.9%; in test [11], -7.36%.

On to `CC(=O)NC1CCCN(C(=O)NCc2ccc(-c3ccn[nH]3)cc2)C1` (stereo unspecified), for which the Percent Effect in [1] was -4.57%; in test [2] it was 21.1%; in test [3], 2.99%; in test [4] it was -2.61%; in [5] it was 3.83%; in test [6] it was 0%. In addition, the Percent Effect in test [7] was 12.4%; in test [8], -12.3%; in test [9], 8.37%; in test [10], 23.5%; in test [11], -8.05%.

Regarding `CC(=O)N1CCC(Cc2cnc(-c3c(C)nn(C)c3C)cn2)C1` (stereo unspecified), the Percent Effect was -3.33% in [1]; 0% in test [2]; 8.59% in test [3]; 5.11% in [4]; 5.71% in test [5]; -8.62% in [6]. For the same molecule, the Percent Effect in test [7] was 2.2%; in test [8], -21.9%; in test [9], 4.25%; in [10], 6.41%; in test [11] it was -1.12%.

For `COCCCNC(=O)N1CCCC(c2nncn2C)C1` (stereo unspecified), the Percent Effect in test [1] is -5.16%; in [2] it was 2.63%; in [3], -3.92%; in test [4], 8.87%; in [5] it was -3.46%; in test [6], 0.36%. In addition, the Percent Effect is 7.87% in test [7]; 5.55% in test [8]; 0.493% in [9]; -6.17% in [10]; 2.53% in [11].

Consider `O=C(CCn1cccn1)N1C[C@@H]2CC[C@H](C1)N(Cc1ccccn1)C2=O`, for which the Percent Effect in [1] is -3.32%; in test [2], 5.41%; in test [3] it was -4.57%; in [4], 4.2%; in test [5], 2.51%; in test [6], 0.476%. Besides, the Percent Effect was 1.72% in [7]; 3.77% in test [8]; 5.82% in [9]; 14.6% in test [10]; -3.35% in test [11].

In the case of `CN(Cc1ccc(Cl)s1)C1CCCN(c2cccnn2)C1` (stereo unspecified), the Percent Effect in test [1] is -0.186%; in [2] it was -18.4%; in test [3] it was 14.3%; in [4] it was 0.257%; in test [5], 1.27%; in [6] it was 15.4%. Moreover, the Percent Effect is 7.19% in [7]; 10.5% in [8]; 9.57% in test [9]; 10.4% in test [10]; -1.67% in test [11].

Turning to `CC(NC1(CNC(=O)C(C)(C)C#N)CCOCC1)c1ccccc1` (stereo unspecified), the Percent Effect in test [1] was -11.4%; in [2], 0%; in test [3], -1.47%; in test [4], -3.49%; in [5] it was -3.03%; in test [6], -1.74%. Further, the Percent Effect in test [7] was 4.89%; in [8] it was 7%; in test [9] it was -7.53%; in test [10] it was -3.7%; in test [11], -3.14%.

As for `CCS(=O)(=O)NCCNC(=O)c1cc(Cl)c2c(c1)OCCCO2`, the Percent Effect in test [1] is -1.06%; in test [2], 8.11%; in [3], -7.22%; in test [4], 31.3%; in test [5], 1.47%; in [6], 5.21%. The Percent Effect was 8.33% in test [7]; 12.9% in test [8]; 2.15% in test [9]; 16.1% in test [10]; -5.31% in [11].

Take `Cc1cccc2c1cnn2CCCNC(=O)C(C)C`: the Percent Effect in test [1] was -4.75%; in [2] it was 13%; in test [3] it was 0.24%; in test [4], 14.3%; in [5] it was 7.96%; in [6], -5.52%. Moreover, the Percent Effect in test [7] is 6.16%; in [8], 5.24%; in test [9], 5.38%; in test [10], 11.1%; in [11], -0.927%.
